Values without a mark were called inactive. The source made the active and inactive calls. Unless noted, no stated cut-off is given here; in the data, active means inhibition above about 36%; inactive means the rest.
Tests used:
[1] = tested on: transactivating tegument protein VP16 (Human herpesvirus 1); assay: VP16 transactivation reporter inhibitors, counter-screen for SRC2 inhibitor project, cell-based, luminescence, single concentration (AID 652007); details: cell-based VP16 transactivation luciferase reporter, at 8.9 µM, hits give high values
[2] = biological target: Nuclear receptor coactivator 2 (Homo sapiens) (UniProt Q15596); assay: SRC2 coactivator transcriptional activity inhibitors, confirmation, cell-based, luminescence, HEK293, triplicate (AID 652008;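 active means mean inhibition above 46.5%, the solvent-only control mean plus 3 SD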;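 further: 0% = DMSO-treated cells and 100% = Gossypol at 36 µM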); details: HEK293 GAL4-SRC2 luciferase reporter, at 8.9 µM, hits give high values
Chain of Nuclear receptor coactivator 2 (Homo sapiens) (Q15596 whole entry, looked up, the tested form may be a part): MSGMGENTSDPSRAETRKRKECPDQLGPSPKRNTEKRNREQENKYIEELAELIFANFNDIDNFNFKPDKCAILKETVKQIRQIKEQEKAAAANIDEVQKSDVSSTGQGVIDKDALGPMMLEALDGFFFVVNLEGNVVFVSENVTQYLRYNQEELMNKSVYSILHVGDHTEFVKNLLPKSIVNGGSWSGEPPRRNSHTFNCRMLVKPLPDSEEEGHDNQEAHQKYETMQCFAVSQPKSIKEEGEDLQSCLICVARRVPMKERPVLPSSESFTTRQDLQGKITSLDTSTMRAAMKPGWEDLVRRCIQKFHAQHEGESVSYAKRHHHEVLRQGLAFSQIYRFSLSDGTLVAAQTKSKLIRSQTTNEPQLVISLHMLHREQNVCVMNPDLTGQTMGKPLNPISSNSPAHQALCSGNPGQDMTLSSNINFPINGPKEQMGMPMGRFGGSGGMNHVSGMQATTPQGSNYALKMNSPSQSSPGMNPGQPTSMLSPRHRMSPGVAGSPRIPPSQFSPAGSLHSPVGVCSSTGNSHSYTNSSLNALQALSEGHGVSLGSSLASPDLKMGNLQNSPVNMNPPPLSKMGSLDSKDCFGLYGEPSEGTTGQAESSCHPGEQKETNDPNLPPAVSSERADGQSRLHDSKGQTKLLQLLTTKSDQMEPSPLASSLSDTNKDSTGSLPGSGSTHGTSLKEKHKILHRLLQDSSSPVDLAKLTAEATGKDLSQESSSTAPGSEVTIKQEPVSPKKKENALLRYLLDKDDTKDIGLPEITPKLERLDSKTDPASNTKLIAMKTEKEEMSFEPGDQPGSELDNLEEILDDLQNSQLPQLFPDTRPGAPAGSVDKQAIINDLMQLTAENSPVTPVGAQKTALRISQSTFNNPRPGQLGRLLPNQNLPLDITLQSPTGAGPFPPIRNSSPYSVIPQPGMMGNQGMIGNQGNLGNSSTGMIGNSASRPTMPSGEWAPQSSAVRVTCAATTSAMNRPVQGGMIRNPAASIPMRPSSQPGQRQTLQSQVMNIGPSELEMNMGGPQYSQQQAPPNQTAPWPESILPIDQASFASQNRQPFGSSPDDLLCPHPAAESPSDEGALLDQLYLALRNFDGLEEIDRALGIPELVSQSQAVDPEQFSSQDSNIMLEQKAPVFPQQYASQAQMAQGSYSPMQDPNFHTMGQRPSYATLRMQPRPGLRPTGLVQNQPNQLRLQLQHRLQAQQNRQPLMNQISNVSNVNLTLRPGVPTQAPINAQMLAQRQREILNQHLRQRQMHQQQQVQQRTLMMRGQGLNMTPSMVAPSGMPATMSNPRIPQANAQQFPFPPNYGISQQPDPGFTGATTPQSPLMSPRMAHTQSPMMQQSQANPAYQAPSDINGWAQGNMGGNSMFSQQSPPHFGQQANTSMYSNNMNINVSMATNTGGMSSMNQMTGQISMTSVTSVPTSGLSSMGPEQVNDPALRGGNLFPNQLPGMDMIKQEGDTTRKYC

SMILES | inhibition [1] | inhibition [2]
CCCNC(=O)C[C@H]1C[C@H]2c3cc(NC(=O)Nc4ccc(F)cc4)ccc3O[C@H]2[C@@H](CO)O1 | 4.81% | -7.94%
O=C(Nc1nccs1)c1cc2c(s1)CCCCC2 | 0.43% | 38.7%
C[C@H]1CCC[C@@H](O)CC(=O)c2c(O)cc(O)cc2CC(=O)O1 | 24% | 32.3%
COc1ccc(C(NC(=O)C2CCN(CCCOc3ccccc3)CC2)c2cccs2)cc1 (centres undefined) | -8.07% | 3.49%
Cc1sc(NC(=O)CSc2nnnn2C(C)C)c(C#N)c1C | 2.68% | -4.47%
CC1CCc2c(sc3nc(CSc4ncn[nH]4)[nH]c(=O)c23)C1 (centres undefined) | 33% | 35.2%
Fc1ccc(-c2nnc(NC3=NCCCCC3)o2)cc1 | -10.8% | 31.4%
COc1ccccc1/C=C/C1(C(=O)NC2CCCC2)CC(=O)N1c1ccc(F)cc1 (centres undefined) | 19.7% | 49.2% (active)
CCC(C)Nc1nc(C)nc2c1oc1ccccc12 (centres undefined) | 2.3% | 3.55%
CC(C)[C@H](CO)Nc1nc(NCc2ccc(S(N)(=O)=O)cc2)c2ncn(C(C)C)c2n1 | 14.3% | 37.8%
CCCCCCCCN1C(=O)[C@H](CC(=O)NCCCC)C[C@@]2(C(=O)OCC)CCCC=C12 | -14% | -0.38%
C[n+]1ccccc1/C=C/c1ccccc1Cl | -18.2% | -7.01%
O=C(c1c[nH]c2ccccc12)C(Cl)c1ccccc1 (centres undefined) | 27.7% | 33.8%
CCC/C(C#Cc1ccsc1)=C1/c2ccccc2C(=O)N1c1ccccc1 | -8.53% | -18.8%
CC(C)Oc1ccc(S(=O)(=O)N2CCCCC2)cc1NC(=O)C1CCCC1 | 11.3% | 2.87%
O=C(C(O)c1ccc(Br)cc1)N1CCC(Nc2ccc3[nH]ncc3c2)CC1 (centres undefined) | -4.16% | -7.36%
C[C@@H]1CN([C@H](C)CO)C(=O)c2cc(NC(=O)Nc3ccc(C(F)(F)F)cc3)ccc2O[C@H]1CN(C)S(=O)(=O)c1ccccc1 | 18.9% | 32.9%
CC(=O)c1c(C)[nH]c(C(=O)Nc2ccc(N3CCCCCC3)cc2)c1C | -41.5% | 19.9%
CCN1C=CC(=C2C(=O)c3ccccc3C2=O)C=C1 | 42.3% (active) | 58.6% (active)
Cc1ccc(-c2noc(CCCC(=O)NC3CCCC3)n2)cc1 | 20.1% | 42.4%
O=C(Nc1ncc([N+](=O)[O-])s1)c1ccc2c(c1)OCO2 | -5.69% | 37.6%
Cc1ccc(NC(=O)C2CCN(S(=O)(=O)c3cc([N+](=O)[O-])ccc3Cl)CC2)nc1 | 10.7% | 24.3%
Cc1cccc(C(=O)Nc2ccc(CC(=O)O)cc2)c1 | -2.26% | 26.9%
Cc1ccc(C)c(-c2nc3cc(N)ccc3o2)c1 | 36.8% (active) | 55% (active)

SMILES | inhibition [1] | inhibition [2]
CCOC(=O)C(C(=O)OCC)C(Nc1cccc(Br)c1)c1ccccc1 (centres undefined) | 8.47% | 19.3%
CCOC(=O)CCC(=O)c1c(C)oc2ccc(OC)cc12 | 6.24% | -15%
Cc1ccc(/C=C2\SC(=S)N(CCCC(=O)Nc3cc(C)on3)C2=O)cc1 | 31.6% | 68.8% (active)
O=C1C=CC2C3C(=O)N(c4ccccc4)C(=O)C3C1N2Cc1ccccc1 (centres undefined) | 30.5% | 65.9% (active)
Cc1ccc(/C=C2\SC(=S)N(CCCC(=O)Nc3ccccc3C(=O)O)C2=O)cc1 | 40% (active) | 59.4% (active)
COC(=O)CCCNC(=O)CCc1nnc(-c2ccc(-c3ccccc3)cc2)o1 | 34% | 62.8% (active)
COc1ccc(CNCCNC(=O)c2cccs2)c(OC)c1OC | 8.76% | 9.01%
Nc1ccc(C(=O)N2CCN(S(=O)(=O)c3ccc4c(c3)OCCO4)CC2)cc1[N+](=O)[O-] | 2.71% | 40.5%
CN(C)Cc1ccc(-c2nc3cccc4c3n2CCNC4=O)cc1 | -27.9% | 6.56%
Cc1ccc(-n2c(C)c([N+](=O)[O-])c3ccc(O)cc32)cc1 | 2.28% | 47.5% (active)
Cc1ccc(CN2C(=O)/C(=C\c3ccc(C(=O)NCc4cccnc4)cc3)Oc3ccccc32)cc1 | -0.83% | 50.2% (active)
CC(C)(C)c1ccc(C(=O)Nc2ccc(NC(=O)C(=O)O)cc2)o1 | -30% | -15.8%
Cc1cc(=O)oc2cc(OCC(=O)NC3CCCC3)ccc12 | -12.6% | -25.6%
C[C@@H]1CCN(C2CC2)S(=O)(=O)c2ccc(N3CCC[C@H]3C)cc2O1 | -8.49% | -6.67%
Cc1c(Cl)sn(-c2ccc(Cl)cc2)c1=O | 76.3% (active) | 93.4% (active)
CCc1nnc(NC(=O)c2nc(S(=O)(=O)Cc3ccc(C)cc3)ncc2Cl)s1 | 48.1% (active) | 58.3% (active)
c1nnc2c3c4c(sc3ncn12)CCC4 | 4.85% | 26.2%
COc1ccc(-c2cn3cccnc3n2)cc1NC(=O)C(C)Oc1ccccc1 (centres undefined) | -18.1% | -20.2%
CCN1CCN(Cc2ccc(NC(=O)c3cccc(-c4ccc5nc(NC(=O)C6CC6)sc5n4)c3)cc2C(F)(F)F)CC1 | 24.5% | 58.1% (active)
COCc1cc(C)[nH]c(=O)c1C(=O)NC12CC3CC(CC(C3)C1)C2 | 15.4% | -11%
O=C(c1ccc(Cl)cc1)C(CN1CCCC1)c1ccccc1 (centres undefined) | 26.1% | 53.9% (active)
CC1=CC(C)(C)N(S(=O)(=O)c2ccc(C)cc2)c2ccc(C)cc21 | 0.6% | -5.7%
CC(c1nccs1)N(C)C(=O)CCc1nnc(-c2ccc(-c3ccccc3)cc2)o1 (centres undefined) | -11% | 30.6%
COc1ccc(C(=O)c2[nH]c(N)c(C(=O)NCCc3c[nH]c4ccccc34)c2-c2ccc(OC)c(OC)c2)cc1 | -9.46% | -4.51%

SMILES | inhibition [1] | inhibition [2]
COc1cc(SC)ccc1C(=O)Nc1ncc(C)s1 | 10.3% | 24%
CCn1c(=O)c2c(cnn2C)c2ccccc21 | 25.8% | 50.6% (active)
Clc1cccc(CN2CCN(c3ncc(Cc4ccccc4)cn3)CC2)c1Cl | -0.77% | 24.5%
CN1CCN(/N=C/c2ccc(N(c3ccccc3)c3ccccc3)cc2)CC1 | 2.36% | 27.4%
CCOC(=O)C1CCCN(C(=O)c2ccc3c(c2)N(C)C(=O)/C(=C/c2ccccc2Cl)S3)C1 (centres undefined) | -1.52% | 23.8%
Cc1ccccc1C(=O)N1CCN(c2ccc(NC(=O)c3ccccc3[N+](=O)[O-])cc2)CC1 | -22% | 12.1%
CCOC(=O)CSc1[nH]c2cc(OC)ccc2c1[N+](=O)[O-] | -31.1% | 3.3%
CC(C)(C)c1ccc(NC(=O)COc2ccc(-n3ccnc3)cc2)cc1 | 10.3% | 61.8% (active)
Cc1ccc(C(=O)c2cnc3ccccc3c2-c2ccccc2)cc1 | -3.52% | 16.4%
O=C(Nc1ccc(NC(=O)c2ccco2)cc1)c1ccc2c(c1)OCCO2 | -30.2% | 12.1%
CC(=C\c1ccccc1)/C=C1/SC(=S)N(CCCC(=O)O)C1=O | 78.9% (active) | 79.2% (active)
CCOC(=O)C1CCN(C(=O)CCc2c(C)nc3cc(-c4ccccc4)nn3c2C)CC1 | -24.4% | 48.5% (active)
CCc1ccc(CNC(=O)c2cc3c(C)nc4ccccc4c3o2)cc1 | 20.6% | 10.3%
O=[N+]([O-])c1cc(Br)c(Nc2ccccc2)c([N+](=O)[O-])c1 | -21.9% | -12.5%
O=C(CCl)Nc1ccc(-c2ccccc2)cc1 | 32.4% | 65.6% (active)
COc1ccc(CNC(=O)COC(=O)CCCOc2ccc(Cl)cc2Cl)cc1 | 13% | 15.7%
COc1ccc(N2CCN(C3CCCN(S(=O)(=O)c4ccc(C)cc4C)C3)CC2)cc1 (centres undefined) | -13% | 29.6%
O=C(CCCN1C(=O)/C(=C/c2cccc(Br)c2)SC1=S)NCCCN1CCOCC1 | 32.1% | 10.6%
COc1ccccc1NC(=S)N1CCCCCC1 | -7.33% | -14.3%
Cc1cccc(C)c1Nc1nnc(SC(C)C(=O)Nc2c(C)n(C)n(-c3ccccc3)c2=O)s1 (centres undefined) | -15.1% | -13.2%
Cn1c(=O)c2[nH]c(CCCc3ccc([N+](=O)[O-])cc3)nc2n(C)c1=O | -19.8% | 5.32%
O=C(CCl)Nc1ccc(C(=O)NCC2COc3ccccc3O2)cc1 (centres undefined) | 71.2% (active) | 39.9%
C=CCN(CC#CCN(C)C(=O)c1cccn1C(=O)OC(C)(C)C)Cc1ccc(OC)cc1OC | -6.71% | -1.62%
N#Cc1ccccc1COc1ccc(/C=C/C(=O)O)cc1 | 57.9% (active) | 76.8% (active)

— PubChem BioAssay
